Data taken from PubChem BioAssay (NCATS).
Results filed as inconclusive are left out. A call without a number means that no potency is given here. A number with no mark means an inactive call. Activity calls are given as the source filed them. The call rests on the fitted dose curve; in most records, active means well fitted curve in the direction sought with a large enough effect; inconclusive means small, poorly fitted or top-dose-only effect, or another doubt; inactive means no such curve, though single readings can be large; an effect the other way counts as inactive or inconclusive.

Legend:
[1] = target: Rap guanine nucleotide exchange factor 3 (Homo sapiens) (UniProt O95398); assay: Confirmatory qHTS for antagonist of cAMP-regulated guanine nucleotide exchange factor 3 (EPAC1) (AID 1645880); further: nearly all actives have a fitted effect of over 55% in size; further: potency means the concentration at half of the fitted maximal effect
How it was run: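 Nucleotide exchange uses 100 nM EPAC1, 250 nM RAP1B-BODIPY-GDP and 50 uM GDP, with compounds in a concentration-titration series. After 5 min at room temperature, fluorescence (480 nm ex/540 nm em) is read every 5 min for 30 min. Data are normalized to control ATA and DMSO.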

[2] = target: Rap guanine nucleotide exchange factor 3 (Homo sapiens) (UniProt O95398); assay: Confirmatory qHTS for agonist of cAMP-regulated guanine nucleotide exchange factor 3 (EPAC1) (AID 1645881);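 further: EPAC1 catalysed release of BODIPY-GDP from Rap1B seen as fluorescence loss; nearly all actives have a fitted effect of over 75% in size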
[3] = target: Rap guanine nucleotide exchange factor 4 (Homo sapiens) (UniProt Q8WZA2); assay: Confirmatory qHTS for agonist of cAMP-regulated guanine nucleotide exchange factor 4 (EPAC2) (AID 1645884);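 further: nucleotide exchange releases bodipy-GDP from Rap1 and this lowers its fluorescence; nearly all actives have a fitted effect of over 65% in size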
[4] = target: Rap guanine nucleotide exchange factor 4 (Homo sapiens) (UniProt Q8WZA2); assay: Confirmatory qHTS for antagonist of cAMP-regulated guanine nucleotide exchange factor 4 (EPAC2) (AID 1645885); further: nearly all actives have a fitted effect of over 25% in size; further: potency means the concentration at half of the fitted maximal effect
[5] = target: Rap guanine nucleotide exchange factor 3 (Homo sapiens) (UniProt O95398); assay: Counterscreen qHTS for antagonist of cAMP-regulated guanine nucleotide exchange factor 3 (EPAC1) (AID 1645888);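 further: fluorescence loss as bound BODIPY-GDP is released from Rap1B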
How it was run: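 Rap1B–BODIPY-GDP (250 nM) with 50 uM GDP; compounds pin-transferred to 9.74 nM–152 uM final (activator) or from 7.32 nM upwards (inhibitor). Fluorescence Ex/Em 480/540 nm read at 5 and 30 min, then after adding cAMP or buffer, at room temperature.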

Chain of Rap guanine nucleotide exchange factor 4 (Homo sapiens) (Q8WZA2 whole entry, looked up): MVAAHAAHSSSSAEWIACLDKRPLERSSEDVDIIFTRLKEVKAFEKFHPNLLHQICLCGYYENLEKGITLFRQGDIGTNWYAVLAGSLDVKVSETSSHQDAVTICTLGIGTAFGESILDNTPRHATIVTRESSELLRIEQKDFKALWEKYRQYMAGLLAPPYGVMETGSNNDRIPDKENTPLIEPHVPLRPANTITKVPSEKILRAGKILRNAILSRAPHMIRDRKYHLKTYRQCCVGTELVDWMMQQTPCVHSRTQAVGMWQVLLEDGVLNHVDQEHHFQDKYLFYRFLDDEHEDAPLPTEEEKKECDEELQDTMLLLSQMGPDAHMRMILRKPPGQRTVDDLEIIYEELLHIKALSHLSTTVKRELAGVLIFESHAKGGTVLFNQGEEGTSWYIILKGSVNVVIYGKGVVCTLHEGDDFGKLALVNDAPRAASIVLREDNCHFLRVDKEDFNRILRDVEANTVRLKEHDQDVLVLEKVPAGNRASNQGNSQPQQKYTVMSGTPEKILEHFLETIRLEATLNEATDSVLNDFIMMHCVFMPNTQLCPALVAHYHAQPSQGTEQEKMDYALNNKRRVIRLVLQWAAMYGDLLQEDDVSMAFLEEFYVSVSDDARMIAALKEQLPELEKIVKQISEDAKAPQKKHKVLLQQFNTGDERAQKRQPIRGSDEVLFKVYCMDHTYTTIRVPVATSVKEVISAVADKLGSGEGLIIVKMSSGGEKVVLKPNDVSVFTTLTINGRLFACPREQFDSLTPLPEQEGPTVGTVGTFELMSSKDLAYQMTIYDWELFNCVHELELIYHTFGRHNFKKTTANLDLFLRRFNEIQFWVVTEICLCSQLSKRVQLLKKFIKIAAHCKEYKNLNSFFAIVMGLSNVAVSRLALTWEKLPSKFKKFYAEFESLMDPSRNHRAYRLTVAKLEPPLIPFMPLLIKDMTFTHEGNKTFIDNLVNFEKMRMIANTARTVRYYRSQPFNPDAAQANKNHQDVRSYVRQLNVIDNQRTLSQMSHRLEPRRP
Chain of Rap guanine nucleotide exchange factor 3 (Homo sapiens) (O95398 whole entry, looked up): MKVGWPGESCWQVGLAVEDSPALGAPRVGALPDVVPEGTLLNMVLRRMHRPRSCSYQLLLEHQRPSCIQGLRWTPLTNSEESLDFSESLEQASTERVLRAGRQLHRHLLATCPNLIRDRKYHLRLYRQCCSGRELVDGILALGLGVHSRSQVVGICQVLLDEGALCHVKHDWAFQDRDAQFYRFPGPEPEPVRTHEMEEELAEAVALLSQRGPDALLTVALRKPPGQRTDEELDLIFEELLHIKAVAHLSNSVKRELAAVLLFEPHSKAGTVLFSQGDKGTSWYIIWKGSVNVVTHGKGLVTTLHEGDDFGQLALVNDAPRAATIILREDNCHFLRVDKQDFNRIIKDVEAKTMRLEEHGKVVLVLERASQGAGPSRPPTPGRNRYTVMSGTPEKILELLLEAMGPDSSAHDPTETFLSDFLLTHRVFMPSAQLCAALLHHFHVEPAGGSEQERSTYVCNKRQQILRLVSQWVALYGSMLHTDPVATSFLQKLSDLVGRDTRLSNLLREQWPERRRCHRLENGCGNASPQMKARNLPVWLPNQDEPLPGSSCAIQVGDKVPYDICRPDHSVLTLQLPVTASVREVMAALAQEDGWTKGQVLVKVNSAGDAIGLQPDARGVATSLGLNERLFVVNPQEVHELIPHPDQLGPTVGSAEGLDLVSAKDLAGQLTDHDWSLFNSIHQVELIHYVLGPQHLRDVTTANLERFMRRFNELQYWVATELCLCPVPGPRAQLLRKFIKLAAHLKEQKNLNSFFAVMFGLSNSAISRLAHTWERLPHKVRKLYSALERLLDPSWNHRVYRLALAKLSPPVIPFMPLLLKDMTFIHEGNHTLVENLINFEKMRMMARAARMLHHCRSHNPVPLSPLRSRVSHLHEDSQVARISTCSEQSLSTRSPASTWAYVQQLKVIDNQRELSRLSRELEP

Row | SMILES | Potency [1] | Potency [2] | Potency [3] | Potency [4] | Potency [5] | activation [3] | activity change, negative = inhibition [5] | outcome [4]
1 | CS(=O)(=O)c1ccc2c(c1)sc1nc(=O)c(/C=C3/C=CC(=O)C(O)=C3)c(N)n12 | 3.38 µM (active) | inactive | inactive | inactive | inactive |  |  | 
2 | O=C1NC(=O)C2(CCC(C(=O)O)C2)N1 (stereo not given) | inactive | inactive |  | inactive |  | 11.7% [at 17.1 µM, percent relative to cAMP agonist control] | 14.4% [at 30.8 µM] | 
3 | c1ccc(CN(Cc2ccccc2)c2c3c(nc4ncnn24)CCC3)cc1 | inactive | inactive | inactive | inactive | inactive |  |  | 
4 | O=S1(=O)CCO[C@H]2Cc3ccccc3[C@H]2N1Cc1ccc(Cl)cc1 | inactive | inactive |  | inactive |  | -2.47% [at 17.1 µM, percent relative to cAMP agonist control] | -21.2% [at 30.8 µM] | 
5 | COc1ccc2oc(C)c(C(=O)c3ccc(C)cc3)c2c1 | inactive | inactive |  | inactive |  | 14.7% [at 17.1 µM, percent relative to cAMP agonist control] | -20.6% [at 30.8 µM] | 
6 | CCOc1cccc(C(=O)N(Cc2ccc(F)cc2)Cc2ccco2)c1 | inactive | inactive | inactive | inactive | inactive |  |  | 
7 | Cc1ccc(-c2cc(C(=O)Nc3ccc4c(c3)OCCO4)c3ccccc3n2)cc1 | inactive | inactive |  | inactive |  | 9.86% [at 17.1 µM, percent relative to cAMP agonist control] | 3.98% [at 30.8 µM] | 
8 | O=C(O)c1ccc(C=C(c2nc3ccccc3s2)c2nc3ccccc3s2)cc1 | 42.6 µM (active) | inactive | inactive | inactive | inactive |  |  | 
9 | CCOC(=O)C1CCCCN1C(=O)c1oc2c(Cl)cc(C)cc2c1C (stereo not given) | inactive | inactive | inactive | inactive | inactive |  |  | 
10 | COc1ccc(C2C=C(c3ccccc3)Nc3nnnn32)cc1 (stereo not given) | inactive | inactive | inactive | inactive | inactive |  |  | 
11 | COc1ccc(Cl)cc1N1C(=O)C2CCCN2C1c1ccccc1F (stereo not given) | inactive | inactive | inactive | inactive | inactive |  |  | 
12 | Cc1[nH]n(-c2ccccc2)c(=O)c1C(c1cccc([N+](=O)[O-])c1O)c1c(C)[nH]n(-c2ccccc2)c1=O | 44.7 µM (active) | inactive |  | inactive |  | 0.393% [at 17.1 µM, percent relative to cAMP agonist control] | 23.8% [at 30.8 µM] | 
13 | CS(=O)(=O)N1N=C(c2ccco2)CC1c1ccc(Cl)cc1Cl (stereo not given) | inactive | inactive |  | inactive |  | 0.361% [at 17.1 µM, percent relative to cAMP agonist control] | 3.91% [at 30.8 µM] | 
14 | COc1ccc(S(=O)(=O)N2CCC[C@H]2C(=O)N2CCC[C@H]2C(=O)N[C@@H](C)c2ccccc2)cc1C | inactive | inactive |  | inactive |  | 1.42% [at 17.1 µM, percent relative to cAMP agonist control] | 6.49% [at 30.8 µM] | 
15 | CCOC(=O)c1ccccc1-c1csc(NS(=O)(=O)c2ccc(Cl)cc2)n1 | 31.6 µM (active) | inactive |  | inactive |  | 4% [at 17.1 µM, percent relative to cAMP agonist control] | -28.7% [at 30.8 µM] | 
16 | O=c1oc(-c2ccccc2NS(=O)(=O)c2ccccc2)nc2ccccc12 | inactive | inactive |  | inactive |  | 2.35% [at 17.1 µM, percent relative to cAMP agonist control] | 2.74% [at 30.8 µM] | 
17 | NC(=O)COC(=O)/C=C/c1ccc2ccccc2n1 | inactive | inactive | inactive | inactive | inactive |  |  | 
18 | Cc1cccc(Cc2cnc(N3C(=N)SC(c4ccccc4)C3=O)s2)c1 (stereo not given) | inactive | inactive | inactive | inactive | inactive |  |  | 
19 | CCc1noc(C)c1C(=O)N1CCCSC1=Nc1ccccc1C(C)C | inactive | inactive | inactive | inactive | inactive |  |  | 
20 | C(=C\c1ccccc1)/CN1CCN(C(c2cc3ccccc3o2)c2nnnn2C2CCCC2)CC1 (stereo not given) | inactive | inactive |  | inactive |  | 0% [at 17.1 µM, percent relative to cAMP agonist control] | 19.5% [at 30.8 µM] | 
21 | CCN(CC)c1ccc(Nc2nc(-c3cccnc3)cs2)cc1 | inactive | inactive | inactive | inactive | inactive |  |  | 
22 | Cc1c(C(=O)NCCO)sc2nc3n(c(=O)c12)CCC3 | inactive | inactive | inactive | inactive | inactive |  |  | 
23 | Cc1ccc(OCCn2cccn2)c(C)c1 | inactive | inactive | inactive | inactive | inactive |  |  | 
24 | CCc1ccc(S(=O)(=O)/N=C2\C=C(Nc3cccc(C(=O)O)c3)C(=O)c3ccccc32)cc1 | 37.9 µM (active) | inactive | inactive | 0.379 µM (active) | inactive |  |  | 

Row | SMILES | Potency [1] | Potency [2] | Potency [3] | Potency [4] | Potency [5] | activation [3] | activity change, negative = inhibition [5] | outcome [4]
25 | Cc1cccc(C(=O)Nc2cccc(C(=O)N/N=C/c3cccc(C)n3)c2)c1 | inactive | inactive | inactive | inactive | inactive |  |  | 
26 | CC1CCc2[nH]c3ccc(C(=O)N(C)CC(=O)Nc4ccccc4Br)cc3c2C1 (stereo not given) | inactive | inactive | inactive | inactive | inactive |  |  | 
27 | Cc1cc(Nc2cccc(C(F)(F)F)c2)nc2ccc(NC(=O)c3ccc(N(C)C)cc3)cc12 | inactive | inactive | inactive | inactive | inactive |  |  | 
28 | Cc1ccc(C)n1-c1c(C(=O)NCCC(C)C)sc2ncccc12 | inactive | inactive | inactive | inactive | inactive |  |  | 
29 | O=C1C=C(N2CCCCC2)c2ccccc2C1=O | 25.1 µM (active) | inactive |  | inactive |  | 2.92% [at 17.1 µM, percent relative to cAMP agonist control] | -3.66% [at 30.8 µM] | 
30 | Nc1ncnc2c1ncn2[C@@H]1O[C@H](C(=O)N[C@H]2c3ccccc3C[C@H]2OC=O)[C@@H](O)[C@H]1O | inactive | inactive | inactive | inactive | inactive |  |  | 
31 | Cc1ccc2nc3sc(C(=O)NCc4ccco4)c(N)c3cc2c1 | inactive | inactive |  | inactive |  | 2.22% [at 17.1 µM, percent relative to cAMP agonist control] | 3.21% [at 30.8 µM] | 
32 | CC(=O)C(Sc1nnnn1-c1ccc(O)cc1)c1ccccc1 (stereo not given) | inactive | inactive | inactive | inactive | inactive |  |  | 
33 | O=C(Cc1c(Cl)cccc1Cl)Nc1ccncc1 | inactive | inactive |  | inactive |  | 13.7% [at 17.1 µM, percent relative to cAMP agonist control] | 2.85% [at 30.8 µM] | 
34 | COc1ccc(C(=O)Nc2ccc(-c3cc4ccccc4oc3=O)c(C)c2)cc1OC | inactive | inactive | inactive | inactive | inactive |  |  | 
35 | CCc1cccc(C)c1Nc1c(-c2cccs2)nc2ncccn12 | inactive | inactive | inactive | inactive | inactive |  |  | 
36 | CCOc1ccc(NS(=O)(=O)c2cc3c(cc2C)N(C)CCO3)cc1 | inactive | inactive |  | inactive |  | 7.18% [at 17.1 µM, percent relative to cAMP agonist control] | -12% [at 30.8 µM] | 
37 | OCc1cccc(-c2cnc3c(Nc4cccc(OC(F)(F)C(F)F)c4)nccn23)c1 | inactive | inactive |  | inactive |  | -0.754% [at 17.1 µM, percent relative to cAMP agonist control] | 9.1% [at 30.8 µM] | 
38 | Cc1ncc(CO)c(/C=N/NC(=O)c2cc(Br)ccc2O)c1O | inactive | inactive |  | inactive |  | 0% [at 17.1 µM, percent relative to cAMP agonist control] | -9.07% [at 30.8 µM] | 
39 | CCc1ccc2c(c1)C(NC(C)=O)C(=O)N2CCN1CCOCC1 (stereo not given) | 19 µM (active) | inactive | inactive | inactive | inactive |  |  | 
40 | O=C(Nc1ccncc1)c1ccc2ncsc2c1 | inactive | inactive | inactive | inactive | inactive |  |  | 
41 | COc1cc2c(cc1OC)-c1cc(NCc3ccccn3)nc(=O)n1CC2 | 37.9 µM (active) | inactive | inactive | inactive | inactive |  |  | 
42 | CCn1c(C(=O)N2CCCC(C(=O)N3CCN(c4cc(C)ccc4C)CC3)C2)cc2sccc21 (stereo not given) | inactive | inactive | inactive |  | inactive |  |  | inactive [at 12.7 µM]
43 | Cc1ccc(-n2nc(C(=O)N(C)c3ccc(C)c(C)c3)c3c4ccccc4n(C)c3c2=O)cc1 | inactive | inactive | inactive |  | inactive |  |  | inactive [at 12.7 µM]
44 | COCCn1c(SCC(=O)Nc2ccc3c(c2)CCC3)nc2ccccc2c1=O | inactive | inactive |  | inactive |  | -0.521% [at 17.1 µM, percent relative to cAMP agonist control] | -10.3% [at 30.8 µM] | 
45 | CCOC(=O)c1[nH]c(C)c(C(=O)NC(C)(C)C)c1C | inactive | inactive | inactive | inactive | inactive |  |  | 
46 | CC(C)(C)c1ccc(OCCC(=O)OCC(=O)Nc2ccc(N3CCOCC3)cc2)cc1 | inactive | inactive | inactive | inactive | inactive |  |  | 
47 | O=C(O)c1ccc(S(=O)(=O)/N=C2\C=C(Nc3ccccc3F)C(=O)c3ccccc32)cc1 | 30.1 µM (active) | inactive | inactive | inactive | inactive |  |  | 
48 | Cc1cccc(Cn2cc(SCC(=O)Nc3nccs3)c3ccccc32)c1 | inactive | inactive | inactive | inactive | inactive |  |  | 
